CSC inhib – cancer stem cell viability inhibitors, primary screen, luminescence; cancer stem cell-like cells viability; 1.1% of 300,000 active; AID 2717, 2010; inhibition, % at 7.5 µM; in the data active = inhibition above about 75%; tested in HMLE shEcad cells
Shn3 3UTR inh – reduction of Shn3 3'UTR firefly luciferase signal, primary screen, Schnurri-3 inhibitor project, cell-based, Clone20 osteoblasts, set 2 | 0.52% of 360,000 active | inhibition, % at 12.5 µM | Clone20 osteoblast Shn3 3'UTR firefly luciferase, 24 h;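 active = mean inhibition of at least 75% with every replicate also reaching 75%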;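 also: 0% = median of neutral control wells and 100% = pilot-screen positive control compound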
Beta cell apopt – inhibitors of cytokine-induced beta cell apoptosis, primary screen, luminescence | INS-1E cytokine-induced death, ATP luminescence, 48 h; percent of positive-control rescue, neutral wells zero | protection from apoptosis, % (no concentration beside the values) | 0.8% of 300,000 active | AID 435005, 2010;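 active = Every replicate reaches about 75%, or at least half do and their mean reaches it too, limit read from the data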;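 also: 0% = cytokine-treated negative control wells and 100% = positive control rescue; higher means more ATP so stronger rescue from cytokine killing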
PAX8 reporter – inhibitors of PAX8-driven TPO luciferase reporter, primary screen, RMG-I cells, single concentration. SteadyGlo, 24 h. inhibition, % at 12.6 µM. 1.2% of 360,000 active. AID 652154, 2013;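 active = mean replicate inhibition at least 60% with every replicate also reaching 60%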;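 also: luciferase light reporting Pax8 driven TPO promoter activity; plate controls were median of neutral control wells for no effect and mitoxantrone controls for full effect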
Gli-Sufu antag – Gli-Sufu pathway antagonists, primary screen, luciferase luminescence, Sufu-KO-LIGHT cells, uHTS; Sufu-KO-LIGHT fibroblasts, Gli luciferase reporter luminescence; inhibition, % at 5 µM; 0.74% of 340,000 active; AID 588413, 2011;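 active = inhibition above about 55%, limit read from the data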;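 also: 0% = DMSO-treated cells and 100% = wells with medium but no cells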
Mdm2-MdmX inh – inhibitors of human Mdm2-MdmX association, primary screen, cell-based, luminescence, split luciferase, SaOS-2, uHTS | inhibition, % at 8 µM | SaOS-2 split-luciferase Mdm2/MdmX complementation | 3% of 330,000 active | Protein Mdm4 (Homo sapiens) + E3 ubiquitin-protein ligase Mdm2 (Homo sapiens), …;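 active = inhibition of at least 50% at 8 µM in the primary screen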
Target sequence (O15151 whole entry, looked up): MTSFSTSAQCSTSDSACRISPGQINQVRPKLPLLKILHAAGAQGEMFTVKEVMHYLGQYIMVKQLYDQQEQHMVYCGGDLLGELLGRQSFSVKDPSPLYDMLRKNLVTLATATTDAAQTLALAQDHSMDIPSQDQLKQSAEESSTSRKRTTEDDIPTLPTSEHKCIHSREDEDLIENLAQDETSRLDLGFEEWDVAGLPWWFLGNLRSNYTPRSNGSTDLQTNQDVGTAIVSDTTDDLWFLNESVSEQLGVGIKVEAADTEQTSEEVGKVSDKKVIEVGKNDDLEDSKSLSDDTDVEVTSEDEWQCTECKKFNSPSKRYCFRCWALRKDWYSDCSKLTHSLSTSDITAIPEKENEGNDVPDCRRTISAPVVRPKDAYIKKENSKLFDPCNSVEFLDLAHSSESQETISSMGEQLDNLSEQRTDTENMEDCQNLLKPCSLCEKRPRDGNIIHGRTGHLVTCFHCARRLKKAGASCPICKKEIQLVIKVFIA
Target sequence (Q00987 whole entry, looked up): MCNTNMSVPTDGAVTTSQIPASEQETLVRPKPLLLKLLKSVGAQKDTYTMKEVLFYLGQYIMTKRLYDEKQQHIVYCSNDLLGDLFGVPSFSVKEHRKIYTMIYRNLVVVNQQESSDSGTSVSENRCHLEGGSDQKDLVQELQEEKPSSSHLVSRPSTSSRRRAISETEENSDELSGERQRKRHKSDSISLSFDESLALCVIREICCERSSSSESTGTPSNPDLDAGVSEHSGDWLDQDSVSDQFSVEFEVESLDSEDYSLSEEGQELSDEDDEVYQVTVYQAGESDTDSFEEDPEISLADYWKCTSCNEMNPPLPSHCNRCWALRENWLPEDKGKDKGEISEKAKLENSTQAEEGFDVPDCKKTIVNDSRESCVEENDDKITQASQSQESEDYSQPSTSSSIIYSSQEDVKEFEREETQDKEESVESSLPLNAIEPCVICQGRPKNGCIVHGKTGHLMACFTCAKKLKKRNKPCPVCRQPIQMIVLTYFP
Gli antag conf – Gli-SUFU pathway antagonists, confirmation, single concentration, luciferase luminescence, Sufu-KO-LIGHT cells | inhibition, % at 5 µM | Gli luciferase reporter | shares compounds with Gli-Sufu antag | 40% of 2,500 active;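 active = mean inhibition at 5 µM reaching about 45%, limit read from the data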;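 also: plate controls were DMSO-treated cells for no effect and wells lacking cells for full effect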
SufuKO cytotox – cytotoxicity in Sufu-KO-LIGHT cells, confirmation, cytotoxicity control for Gli-SUFU antagonist project, cell-based, ATP luminescence, single concentration. 32% of 2,500 active. cytotoxicity, % at 5 µM. AID 651994, 2013. shares compounds with Gli-Sufu antag;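 active = mean cytotoxicity at 5 µM above about 25%, limit read from the data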;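 also: cells exposed to compound overnight for roughly 16 to 18 hours; plate controls were DMSO wells with cells for no effect and medium without cells for full effect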
Wnt3a counter – Wnt3a reporter signal inhibition, confirmation, counter-screen for Gli-SUFU antagonist project, Wnt-LIGHT cells, luminescence, single concentration | Wnt3a-driven luciferase reporter | 20% of 2,500 active | inhibition, % at 6.25 µM | shares compounds with Gli-Sufu antag;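 active = mean inhibition above about 25%, limit read from the data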
* = called active by the depositor; · = no result given. In the library only some 4% were active in any assay of this set; here they are far more common.

SMILES	CSC inhib	Shn3 3UTR inh	Beta cell apopt	PAX8 reporter	Gli-Sufu antag	Mdm2-MdmX inh	Gli antag conf	SufuKO cytotox	Wnt3a counter
COc1ccc(C(=O)Nc2ccc3c(c2)C(=O)N(C)C[C@H](OC)[C@H](C)CN[C@@H](C)CO3)cc1	·	·	·	2.0	·	·	·	·	·
Cc1ccc(S(=O)(=O)N(C)C[C@@H]2OCCCC[C@@H](C)Oc3ccc(NC(=O)c4ccncc4)cc3C(=O)N([C@@H](C)CO)C[C@H]2C)cc1	·	·	·	8.0	·	·	·	·	·
CCCNC(=O)N(C)C[C@@H]1Oc2cc(-c3ccccc3F)ccc2S(=O)(=O)N([C@H](C)CO)C[C@@H]1C	·	·	·	-9.9	·	·	·	·	·
O=C(c1cccnc1)N1CCCCN2[C@H](CO)[C@@H](c3ccc(C#Cc4ccccc4)cc3)[C@H]2C1	·	·	·	-18.5	·	·	·	·	·
COCCNC(=O)C12CC3CC(CC(Cl)(C3)C1)C2	5.7	-0.9	-5.5	-3.7	51.8	11.8	30.9	-0.3	6.0
COC(=O)c1c[nH]c2c1-c1cc(C(=O)OCc3ccccc3)n(S(=O)(=O)c3ccc(C)cc3)c1C(=O)C2=O	·	-14.9	·	9.3	55.1*	·	76.4*	51.0*	100.3*
CC1CCCCN1C(=O)Cn1cnc2cc([N+](=O)[O-])ccc2c1=O (stereo not drawn)	-9.6	-3.2	-0.7	-1.8	55.1*	6.9	12.1	-6.7	-15.7
C[C@H](CO)N1C[C@H](C)[C@@H](CN(C)S(=O)(=O)c2cccs2)Oc2ccc(NC(=O)Cn3cnnn3)cc2CC1=O	·	·	·	-1.6	·	·	·	·	·
Cc1ccc(C(=O)ONc2ccc(N=O)cc2)cc1	·	2.3	-15.2	·	65.5*	7.7	7.0	3.7	-7.9
Cc1noc(NS(=O)(=O)c2ccc(NC(=O)c3cnc4n(c3=O)CCS4)cc2)c1C	-7.0	-5.8	-0.7	·	95.4*	-31.9	15.1	4.0	-8.0
CN1C[C@H]2[C@@H](c3ccccc31)[C@H](CO)N2C(=O)C1CCCCC1	·	·	·	16.2	·	·	·	·	·
CN1CCN(C(=O)C[C@@H]2C[C@@H]3c4cc(NC(=O)Nc5ccc(C(F)(F)F)cc5)ccc4O[C@@H]3[C@H](CO)O2)CC1	·	·	·	-27.7	·	·	·	·	·
C/C(=N\NC(=O)c1ccn(C)n1)c1ccc(NC(=O)C2CCC2)cc1	24.5	4.9	-1.2	-17.1	71.9*	10.9	21.0	14.1	18.5
CN1CCN(c2ccc(CNS(=O)(=O)c3ccccc3)cc2)CC1	33.5	5.4	-8.7	13.0	-0.3	-10.9	·	·	·
O=C(Cc1ccccc1)Nc1ccccc1N1CCOCC1	-3.6	-8.7	3.9	·	7.9	-6.3	·	·	·
COc1ccc(NC(=O)N2C[C@H](O)COC[C@@H]3O[C@H](CC(=O)N4CCOCC4)CC[C@H]32)cc1	·	·	·	-6.2	·	·	·	·	·
O=C(Nc1ccncc1)c1ccc(-c2ccccc2)cc1	-14.5	65.4	1.4	7.8	57.8*	-4.4	55.0*	23.5	-84.3
CCc1nn(CCCC(=O)NCc2ccccc2Br)c(=O)c2cc3occc3n12	-6.8	34.9	0.8	0.5	82.1*	27.3	24.6	3.0	-3.5
COCC(=O)Nc1c(C(=O)Nc2ccccc2OC)oc2ccccc12	4.0	2.5	2.3	·	-9.6	-1.0	·	·	·
c1ccc2c(c1)-c1ccccc1C2N1CCOCC1	·	-6.5	·	12.3	-5.5	·	·	·	·
C=CCN1C(=O)[C@]2(O[C@H](CCn3cc([C@H](O)c4ccccc4)nn3)[C@@H]([Si](C)(C)c3ccc(OC)cc3)[C@@H]2C)c2cc(N3CCOC3=O)ccc21	·	·	·	0.8	·	·	·	·	·
CN(CC(=O)Nc1ccc(F)c(F)c1F)C(=O)c1cc(S(=O)(=O)N(C)C)ccc1N1CCCC1	·	-6.3	·	12.8	2.2	·	·	·	·
COCCn1c(SCC(=O)/C=C2\N(C)c3ccccc3C2(C)C)nnc1-c1ccncc1	6.7	89.1*	79.9*	14.6	58.5*	-1.0	34.0	1.6	-35.5
CCc1cccc(NC(=O)C2CCCN2S(=O)(=O)c2cccc3cccnc23)c1 (stereo not drawn)	13.5	17.9	0.8	19.6	51.8	33.7	1.8	-4.2	-15.3
Cc1nn(C(C)C)c(C)c1CN1CCCC(C(=O)c2cccc(OC(C)C)c2)C1 (stereo not drawn)	4.7	5.3	5.0	10.2	58.7*	4.0	17.2	24.1	-30.3
SMILES	CSC inhib	Shn3 3UTR inh	Beta cell apopt	PAX8 reporter	Gli-Sufu antag	Mdm2-MdmX inh	Gli antag conf	SufuKO cytotox	Wnt3a counter
CN(C)C(=O)CCc1ccc2c3c([nH]c2c1)[C@]1(C)[C@@H](C(=O)N2CCCCC2)C[C@H](CC(=O)NCc2ccco2)C(=O)N1CC3	·	-12.4	·	0.7	1.2	12.6	·	·	·
Cc1ccc(NC(=O)CSc2nnc(-c3cccnc3)n2-c2ccc(C)cc2)cc1	-0.2	-6.5	4.6	·	19.2	-0.4	·	·	·
O=C(c1ccc2c(=O)n(-c3ccccc3)c(=S)[nH]c2c1)N1CCCCC1	-0.1	82.6	41.0	2.3	60.4*	20.4	54.5*	36.2*	6.6
COc1ccc(C2CC(c3cccs3)=NN2C(=O)CSc2nc(=O)n3ccccc3n2)cc1 (stereo not drawn)	-2.3	-12.4	-3.3	20.5	80.0*	22.4	28.5	25.9*	66.5*
CSc1nc2c(c(C(F)(F)F)n1)CC(C)CC2 (stereo not drawn)	-14.2	-9.4	3.7	·	99.0*	-1.0	3.1	-0.1	-10.8
COc1ccc(OC)c(/C=C2\SC(N3CCCC(C)C3)=NC2=O)c1 (stereo not drawn)	-4.8	-7.1	-5.8	13.5	64.3*	19.3	14.5	11.9	-22.0
CCCc1ccc(-c2ccc(/C=C/C(=O)O)cc2)nc1	-15.6	28.5	0.3	-18.6	71.2*	·	69.4*	56.4*	90.9*
COc1ccc(NC(=O)Nc2ccc3c(c2)C(=O)N([C@H](C)CO)C[C@H](C)[C@@H](CN(C)C)OCCCC[C@H](C)O3)cc1	·	·	·	-2.5	·	·	·	·	·
N#Cc1ccc(C(=O)Nc2cccc3ncccc23)c(F)c1	1.1	-0.7	-2.4	-24.2	-4.3	18.6	·	·	·
C/C(=N\NC(=O)c1c(Cl)c(C)nn1C)c1cccc(NC(=O)COc2ccc(Cl)cc2)c1	16.6	0.3	0.3	·	-21.0	12.3	·	·	·

Bioassay records as filed in PubChem.
